# Whole data set: some 2,900 compounds, median “IRF Lucia reporter activity, fold change vs agonist alone” near 0.9, cut for the highest 2% near 2.8. The sample as a whole holds a higher share of the highest values than the screen did.
# What was measured:
# RAW-Dual [1] = assay: IRF Lucia reporter activity, fold change vs agonist alone; higher = enhanced IRF activity; details: library stock concentration (final ~1000-fold dilution): 10 mM; cytotoxicity flag (confluency mask): not cytotoxic; agonist: MPLA (TLR4) […]
# Summary of the method: (§1)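 RAW-Dual macrophages (50,000 cells/well in DMEM, 384-well plates) received 50 nL of library stock by pin tool, then a PRR agonist 1 h later, and were kept at 37 °C, 5% CO2. After 20 hours, supernatant was read for IRF by QuantiLuc luminescence and for NF-κB by QuantiBlue absorbance at 620 nm. Reporter activity is fold change over agonist-alone wells. Cytotoxic wells had IncuCyte confluency below 70% of agonist controls in both mask sets.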
# RAW-Dual [2] = assay: IRF Lucia reporter activity, fold change vs agonist alone; cytotoxicity flag (confluency mask): not cytotoxic; higher = enhanced IRF activity
# Summary of the method: as §1
# RAW-Dual [3] = assay: IRF Lucia reporter activity, fold change vs agonist alone; cytotoxicity flag (confluency mask): cytotoxic (confluency <70% of control); higher = enhanced IRF activity
# Summary of the method: as §1
# [4] = agonist: 3'3'-cGAMP (STING) 10 ug/mL
smiles,measurement,setting,value
COc1cc(F)c(C(C)C)cc1-c1ccc(C(F)(F)F)cc1CN1C(=O)OC(c2cc(C(F)(F)F)cc(C(F)(F)F)c2)C1C (stereo unspecified),IRF Lucia reporter activity,RAW-Dual [1],1.1
COc1cc(F)c(C(C)C)cc1-c1ccc(C(F)(F)F)cc1CN1C(=O)OC(c2cc(C(F)(F)F)cc(C(F)(F)F)c2)C1C (stereo unspecified) (library stock concentration (final ~1000-fold dilution): 10 mM),IRF Lucia reporter activity,RAW-Dual [2]; [4],1.12
same,IRF Lucia reporter activity,RAW-Dual [2]; agonist: LPS (TLR4) 0.1 ug/mL,1.14
Cc1ccc(NC(=O)c2ccc(CN3CCN(C)CC3)cc2)cc1Nc1nccc(-c2cccnc2)n1,IRF Lucia reporter activity,RAW-Dual [1],1.29
Nc1ncc(-c2ccnc(Nc3ccncc3)n2)c(CC2CC2)n1 (library stock concentration (final ~1000-fold dilution): 10 mM),IRF Lucia reporter activity,RAW-Dual [3]; [4],0.336
same,IRF Lucia reporter activity,RAW-Dual [3]; agonist: LPS (TLR4) 0.1 ug/mL,3.92
CC(C)(O)CNc1ncc(-c2ccnc(Nc3ccncc3)n2)c(CC2CC2)n1 (library stock concentration (final ~1000-fold dilution): 10 mM),IRF Lucia reporter activity,RAW-Dual [2]; [4],0.364
same,IRF Lucia reporter activity,RAW-Dual [2]; agonist: LPS (TLR4) 0.1 ug/mL,10.3
COc1cc(N2CCN(C)CC2)ccc1Nc1nccc(-c2cn(C)c3cnccc23)n1,IRF Lucia reporter activity,RAW-Dual [1],0.246
Cc1ccc(NC(=O)c2ccc(CN3CCN(C)CC3)cc2)cc1Nc1nccc(-c2cccnc2)n1 (library stock concentration (final ~1000-fold dilution): 10 mM),IRF Lucia reporter activity,RAW-Dual [2]; [4],0.549
same,IRF Lucia reporter activity,RAW-Dual [2]; agonist: LPS (TLR4) 0.1 ug/mL,0.944
Cc1nc(N)sc1-c1ccnc(Nc2ccc(N3CCOCC3)cc2)n1,IRF Lucia reporter activity,RAW-Dual [1],0.0284
COc1cc(N2CCN(C)CC2)ccc1Nc1nccc(-c2cn(C)c3cnccc23)n1 (library stock concentration (final ~1000-fold dilution): 10 mM),IRF Lucia reporter activity,RAW-Dual [2]; [4],0.0231
same,IRF Lucia reporter activity,RAW-Dual [2]; agonist: LPS (TLR4) 0.1 ug/mL,0.154
Cc1nc(N)sc1-c1ccnc(Nc2ccc(N3CCOCC3)cc2)n1 (library stock concentration (final ~1000-fold dilution): 10 mM),IRF Lucia reporter activity,RAW-Dual [2]; [4],0.0149
same,IRF Lucia reporter activity,RAW-Dual [2]; agonist: LPS (TLR4) 0.1 ug/mL,0.023
CC(C)(O)CNc1ncc(-c2ccnc(Nc3ccnc(Cl)c3)n2)c(CC2CC2)n1 (library stock concentration (final ~1000-fold dilution): 10 mM),IRF Lucia reporter activity,RAW-Dual [2]; [4],0.0702
same,IRF Lucia reporter activity,RAW-Dual [2]; agonist: LPS (TLR4) 0.1 ug/mL,3.2
CC(C)(O)CNc1nc(Nc2ccnc(C(F)(F)F)c2)nc(-c2cccc(C(F)(F)F)n2)n1 (library stock concentration (final ~1000-fold dilution): 10 mM),IRF Lucia reporter activity,RAW-Dual [2]; [4],1
same,IRF Lucia reporter activity,RAW-Dual [2]; agonist: LPS (TLR4) 0.1 ug/mL,1.29
Cc1c(NC(=O)OCC2COCCN2)cn2ncnc(Nc3ccc4c(cnn4Cc4cccc(F)c4)c3)c12 (stereo unspecified) (library stock concentration (final ~1000-fold dilution): 10 mM),IRF Lucia reporter activity,RAW-Dual [2]; [4],0.267
same,IRF Lucia reporter activity,RAW-Dual [2]; agonist: LPS (TLR4) 0.1 ug/mL,1.28
Cc1c(NC(=O)OCC2COCCN2)cn2ncnc(Nc3ccc4c(cnn4Cc4cccc(F)c4)c3)c12 (stereo unspecified),IRF Lucia reporter activity,RAW-Dual [1],1.3
O=C(CCc1ccc(O)cc1)c1c(O)cccc1OC1OC(CO)C(O)C(O)C1O (stereo unspecified) (library stock concentration (final ~1000-fold dilution): 10 mM),IRF Lucia reporter activity,RAW-Dual [2]; [4],0.943
same,IRF Lucia reporter activity,RAW-Dual [2]; agonist: LPS (TLR4) 0.1 ug/mL,0.918
O=C(CCc1ccc(O)cc1)c1c(O)cccc1OC1OC(CO)C(O)C(O)C1O (stereo unspecified),IRF Lucia reporter activity,RAW-Dual [1],1.01
CC(c1ccc2nccn2c1)n1nnc2ncc(-c3cnn(C)c3)nc21 (stereo unspecified) (library stock concentration (final ~1000-fold dilution): 10 mM),IRF Lucia reporter activity,RAW-Dual [2]; [4],0.953
same,IRF Lucia reporter activity,RAW-Dual [2]; agonist: LPS (TLR4) 0.1 ug/mL,1.15
CN(C)CCSSCCNC(=O)C1CCN(C(=O)CSc2ccc(Cl)cc2)CC1.O=C(O)C(F)(F)F,IRF Lucia reporter activity,RAW-Dual [1],0.751
CN(C)CCSSCCNC(=O)C1CCN(C(=O)CSc2ccc(Cl)cc2)CC1.O=C(O)C(F)(F)F (library stock concentration (final ~1000-fold dilution): 10 mM),IRF Lucia reporter activity,RAW-Dual [2]; [4],0.396
same,IRF Lucia reporter activity,RAW-Dual [2]; agonist: LPS (TLR4) 0.1 ug/mL,0.778
O=C1OC(COc2ccccc2[N+](=O)[O-])CC1Cc1ccccc1 (stereo unspecified) (library stock concentration (final ~1000-fold dilution): 10 mM),IRF Lucia reporter activity,RAW-Dual [2]; [4],1.23
same,IRF Lucia reporter activity,RAW-Dual [2]; agonist: LPS (TLR4) 0.1 ug/mL,1.23
O=c1cccccc1O (library stock concentration (final ~1000-fold dilution): 10 mM),IRF Lucia reporter activity,RAW-Dual [2]; [4],0.664
same,IRF Lucia reporter activity,RAW-Dual [2]; agonist: LPS (TLR4) 0.1 ug/mL,0.952
O=c1cccccc1O,IRF Lucia reporter activity,RAW-Dual [1],1.24
NC(=O)c1cc(F)cc2c1C(=O)N(C1CCN(C3CCC(F)(F)CC3)CC1)C2 (library stock concentration (final ~1000-fold dilution): 10 mM),IRF Lucia reporter activity,RAW-Dual [2]; [4],0.94
same,IRF Lucia reporter activity,RAW-Dual [2]; agonist: LPS (TLR4) 0.1 ug/mL,0.923
CC1(C)CN(C(=O)c2ccc(-c3cccc4nc(NC(=O)C5CC5)nn34)cc2)C1 (library stock concentration (final ~1000-fold dilution): 10 mM),IRF Lucia reporter activity,RAW-Dual [2]; [4],0.308
same,IRF Lucia reporter activity,RAW-Dual [2]; agonist: LPS (TLR4) 0.1 ug/mL,0.577
CC1(C)CN(C(=O)c2ccc(-c3cccc4nc(NC(=O)C5CC5)nn34)cc2)C1,IRF Lucia reporter activity,RAW-Dual [1],0.713

# Reference: the supplement of paper PMC10037445
